Laboratory results: the supplement of paper PMC5499739
In all, about 16,000 sequences were measured (“Z-score”: median about -0.37, highest 2% from about 3.1 on). The full list was thinned out, with the highest values kept by preference.

Tested on: RBM10 RRM1-ZnF-RRM2 (GST-tagged construct)
Test: RNAcompete 7-mer binding Z-score; higher = stronger binding preference
How it was run: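 Each heptamer motif was given a one-sided Z-score for enrichment across the probes that contained it. GST-tagged RBM10 constructs (20 pmol) were combined with 1.5 nmol of a designed pool of 241 399 RNAs of up to 41 nt, transcribed from microarray-derived DNA templates. Binding took place in 1 ml Hepes pH 7.8 buffer containing KCl, NaCl, glycerol, DTT, BSA and glutathione Sepharose beads for 30 min at 4°C. After four 2-min washes at 4°C, bound RNA was identified by microarray hybridisation.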

Sequence | RNAcompete 7-mer binding Z-score
AGCAGGA | 2.45
UAGUGAC | 0.21
CAUUUGC | -1.04
CAUAGGG | 2.13
AAGUGCG | 0.698
UCAAUGC | -0.533
UGGGUGU | 2.62
CGAAGGA | 1.62
GGGCGAA | 2.68
UGGGUAU | 2.2
UUGGAAU | 0.57
GGGGGUC | 2.06
GUGAAGG | 3.69
GUGCUAG | 0.268
CGGGUCC | 0.723
UAGCGGA | 1.01
GGGAGCG | 3.23
UUCCAGA | -0.519
CGUGCGA | -0.209
AAUAGGC | 0.924
GUCAAUU | -0.602
ACGGGGA | 2.84
GCCAAAC | -0.573
UGGAGGC | 2.16
GGUAAAG | 3.35

Sequence | RNAcompete 7-mer binding Z-score
UGAAGGC | 1.21
AGAAGGC | 1.17
UGGCGGG | 3.19
CGGGUAG | 2.23
UGCGCAG | 0.0677
AUAAUCU | -0.65
ACGUAUA | -0.198
UUUCACU | -0.704
UACGGGU | 2.02
UGGGAGU | 1.95
UGCGCUG | -0.103
GGGUGAU | 3.16
UAGGGUA | 4.16
ACGUAAU | -0.417
GGGGUCA | 3
UGAUUAA | -0.118
CGGCGGG | 1.97
UGGGGGA | 3.33
GGUGGAG | 3.9
CGACGUG | 0.25
CCCCUCG | -0.573
CUUAGCU | -0.832
UCCUGUA | -0.795
AAAUGGA | 3.34
ACAGGGU | 3.11

Sequence | RNAcompete 7-mer binding Z-score
ACUUUCU | -0.959
CGGAUCA | 0.578
GGUAGGA | 3.37
GAGGGUU | 2.88
GGGUGUG | 3.51
UUUGGAU | -0.125
CGAUGUU | -0.657
GGACAGA | 1.44
GGAUCGC | 0.538
ACAGUUC | -0.672
AUGCGCG | -0.0889
GAGAAGG | 4.54
ACUGGGG | 1.58
ACAUCAG | -0.191
CGUAUGU | -0.337
AACCACA | -0.275
CGGAAGA | 0.862
CCCCCCA | -0.38
UGGGAAU | 2.42
CAUGCUU | -0.861
UGAAGCG | 0.581
CGAAGCC | -0.449
UCUAACC | -0.737
ACGGGUG | 3.24
GUCAGGG | 1.81

Sequence | RNAcompete 7-mer binding Z-score
UCGGGGA | 1.7
GGAGAGG | 3.28
GGAAGGC | 3.04
UGAAGGA | 2.95
GGGGAAU | 3.13
UUAGGGU | 3.02
UUGGGAU | 1.9
GGAGGGU | 3.8
AAGCUCA | -0.635
CUCGAAG | -0.318
CCGAUUG | -0.606
CUUCUGC | -0.959
CAAGGGG | 3.03
GGAUAGA | 2.48
GAUGGGG | 4
ACCUACA | -0.814
GCAGCCC | -0.497
UCGGAUG | 0.512
GUGGGCC | 1.58
GGGCGGA | 3.09
UUCCUGA | -0.763
AAAGCUC | -0.53
AAAAGGG | 3.58
CGGUUGA | 0.876
ACCCAGG | -0.173

Sequence | RNAcompete 7-mer binding Z-score
UUGGGAA | 1.92
UAGGGGG | 3.4
GAUAUGA | 0.643
GGGGAUC | 2.27
CGCAAAC | -0.588
ACGGGAU | 1.88
UCUUUAA | -0.803
GACUUCA | -0.672
CUUGGGG | 1.13
GUCUCUC | -0.719
GGGUACA | 3.39
CUGGAGG | 1.11
CGUAAGG | 0.844
ACCCUCA | -0.846
CGAAGGU | 1.34
GAGGUGG | 3.37
GAGGAAA | 2.2
AAUCGCU | -0.825
UGAAAUU | -0.686
UAUGGGG | 3.19
CGAUUAA | -0.493
CCGAUCU | -0.938
GAAGGCU | 0.581
AGAAGGU | 3.67
UCGGCCG | -0.795

Sequence | RNAcompete 7-mer binding Z-score
UCUGGUC | -0.522
UAGCGAG | 0.694
UAGAGGU | 1.68
GCCUACC | -0.726
UGGUGAU | 0.727
GGUGGUC | 2.11
GAGGUGA | 2.6
GUGGUAU | 1.08
CUGCCAG | -0.606
GCGCUGU | -0.191
CUAGGAG | 0.534
AAAGGGG | 4.22
UGCACAU | -0.362
CUGUGUA | -0.417
UAGGGGU | 3.84
GGUUAGU | 1.6
GACGGGA | 2.3
GAUAAGU | 0.0969
GUAGGUG | 3.25
AGGGACG | 2.37
AUCUGAA | -0.643
UCUUGCG | -0.664
AGCAGGG | 3.39
CAAAUAG | -0.144
GGGUUAG | 4.04

Sequence | RNAcompete 7-mer binding Z-score
GUGGAAC | 1.73
UAAGGAG | 1.9
AGGGGAG | 2.52
GUACCCC | -0.242
AGGUGGG | 3.44
UCGGGUC | 0.512
ACGGGGU | 3.8
AAAAAUU | -0.435
UGUAGAU | 0.235
AGAGGUG | 2.05
CAAUGGU | 1.25
AAGGGAU | 3.44
GAAUGGU | 2.65
UGCUUGC | -0.73
GAAAUCG | 0.195
UGGGUGC | 2.74
AGUAGGA | 3.08
UGCCACC | -0.759
UUUGGGG | 2.13
AGUCGCG | -0.0634
UAAAGCC | -0.661
CGGGUGA | 2.55
AGGGAAC | 3.06
UCUUAGC | -0.817
GGGUGAC | 2.92

Sequence | RNAcompete 7-mer binding Z-score
CUCGCGU | -0.635
CCUCCAA | -0.857
AUGGGCA | 2.7
CAGGGAA | 3.07
CCCUCAG | -0.81
GAUGAGU | 1.01
GAUAAGG | 3.81
AACAGUG | 0.654
GUGGGGU | 4.45
CGGGAAU | 1.31
GUCCGCA | -0.672
UAGGGCU | 1.3
GAGUGUU | 0.432
CGGUUGG | 1.91
AUUACAC | -0.537
CUGAAGG | 0.902
UGCGACG | 0.13
UGGAUGG | 3.42
GGGAUGC | 2.65
GGGUGGC | 2.45
GGGUAUC | 2.16
UUAGGGG | 2.07
GUAUGAA | 0.355
GGGGUGC | 2.58
UUGGGUU | 2.05

Sequence | RNAcompete 7-mer binding Z-score
AGUGGUA | 1.92
CCGUCGC | -0.752
CGGGAGG | 2.96
GGGGUUC | 1.83
UCGGGUU | 0.916
UAGGGAC | 2.24
AAAACGU | -0.0197
CCUUGUC | -0.89
CGGUAAA | 0.352
CACCCUG | -0.89
GACAAGU | 0.148
CGCACCC | -0.748
AGGAGGG | 3.31
GGCCAUG | 0.181
AAGGGUA | 4.27
UAUUGCG | -0.278
GAGACCG | -0.0452
UUAGCGC | -0.617
GUAGGAG | 3.78
AGAUGCU | -0.777
